Publication PMC7862700, “An all-to-all approach to the identification of sequence-specific readers for epigenetic DNA modifications on cytosine”

Experiments:
Assay in all cases: DAPPL (digital affinity profiling via proximity ligation, sequencing); 10 mM Tris-HCl pH 7.5, 50 mM NaCl, 1 mM DTT, 4% glycerol, room temperature, 30 min; GST-TFs on glutathione beads, 16-mer random dsDNA library, 0.1% formaldehyde crosslink after washing; high values mean tight binding
FLI1 = target: T1, FLI1 (Homo sapiens, UniProt Q01543 1-452); details: protein: recombinant; tags: N-terminal GST; dsDNA, one strand shown
T1 sequence: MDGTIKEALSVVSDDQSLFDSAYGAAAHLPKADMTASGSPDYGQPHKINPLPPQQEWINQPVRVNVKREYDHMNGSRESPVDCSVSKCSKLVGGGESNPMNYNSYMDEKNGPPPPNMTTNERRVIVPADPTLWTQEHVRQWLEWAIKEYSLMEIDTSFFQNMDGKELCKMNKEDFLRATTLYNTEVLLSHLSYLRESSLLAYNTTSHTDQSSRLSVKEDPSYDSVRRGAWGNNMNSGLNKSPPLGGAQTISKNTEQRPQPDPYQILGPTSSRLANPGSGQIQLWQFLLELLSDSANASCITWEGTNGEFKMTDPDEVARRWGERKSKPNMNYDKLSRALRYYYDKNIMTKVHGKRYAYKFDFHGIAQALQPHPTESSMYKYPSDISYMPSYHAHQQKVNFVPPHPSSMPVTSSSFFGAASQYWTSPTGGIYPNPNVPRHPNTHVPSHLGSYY
How it was run: (§1)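 Binding signal is given per hexamer as its read frequency for a factor divided by its frequency in the tag-only sample. GST-fused human transcription factors were expressed in yeast, captured on glutathione beads, barcoded with DNA and pooled with that sample, then incubated with 200 nmole of a 16-mer random double-stranded DNA library in Tris/NaCl/DTT/glycerol buffer for 30 min at room temperature. The pools were then washed, crosslinked, proximity-ligated, amplified by PCR and sequenced on an Illumina NextSeq500.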

ELK1 = target: T2, ELK1 (Homo sapiens, UniProt P19419 1-428); details: protein: recombinant; tags: N-terminal GST; dsDNA, one strand shown
T2 sequence: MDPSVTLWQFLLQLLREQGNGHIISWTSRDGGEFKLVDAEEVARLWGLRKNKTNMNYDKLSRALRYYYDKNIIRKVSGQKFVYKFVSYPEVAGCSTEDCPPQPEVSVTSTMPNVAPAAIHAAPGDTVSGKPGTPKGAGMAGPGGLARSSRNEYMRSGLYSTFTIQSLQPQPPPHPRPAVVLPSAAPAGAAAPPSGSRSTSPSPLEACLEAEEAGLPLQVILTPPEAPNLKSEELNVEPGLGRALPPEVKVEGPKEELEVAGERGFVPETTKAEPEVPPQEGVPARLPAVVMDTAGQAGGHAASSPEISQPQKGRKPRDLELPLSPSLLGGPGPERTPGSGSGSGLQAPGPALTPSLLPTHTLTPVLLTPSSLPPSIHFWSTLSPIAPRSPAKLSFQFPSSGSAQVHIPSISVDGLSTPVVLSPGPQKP
How it was run: as §1

GABPA = target: T3, GABPA (Homo sapiens, UniProt Q06546 1-454); details: protein: recombinant; tags: N-terminal GST; dsDNA, one strand shown
T3 sequence: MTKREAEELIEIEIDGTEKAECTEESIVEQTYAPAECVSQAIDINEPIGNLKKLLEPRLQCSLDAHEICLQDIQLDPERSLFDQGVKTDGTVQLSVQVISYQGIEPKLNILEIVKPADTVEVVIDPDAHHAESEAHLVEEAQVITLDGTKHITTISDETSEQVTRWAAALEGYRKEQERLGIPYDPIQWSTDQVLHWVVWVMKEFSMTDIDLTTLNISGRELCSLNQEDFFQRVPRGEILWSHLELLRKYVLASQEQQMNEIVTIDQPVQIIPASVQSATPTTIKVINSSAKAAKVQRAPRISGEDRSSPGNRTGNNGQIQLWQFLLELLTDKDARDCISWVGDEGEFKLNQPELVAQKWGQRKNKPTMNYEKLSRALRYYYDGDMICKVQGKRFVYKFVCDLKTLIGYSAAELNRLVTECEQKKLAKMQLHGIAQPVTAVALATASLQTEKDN
How it was run: as §1

ERG = target: T4, ERG (Homo sapiens, UniProt P11308 1-479); details: protein: recombinant; tags: N-terminal GST; dsDNA, one strand shown
T4 sequence: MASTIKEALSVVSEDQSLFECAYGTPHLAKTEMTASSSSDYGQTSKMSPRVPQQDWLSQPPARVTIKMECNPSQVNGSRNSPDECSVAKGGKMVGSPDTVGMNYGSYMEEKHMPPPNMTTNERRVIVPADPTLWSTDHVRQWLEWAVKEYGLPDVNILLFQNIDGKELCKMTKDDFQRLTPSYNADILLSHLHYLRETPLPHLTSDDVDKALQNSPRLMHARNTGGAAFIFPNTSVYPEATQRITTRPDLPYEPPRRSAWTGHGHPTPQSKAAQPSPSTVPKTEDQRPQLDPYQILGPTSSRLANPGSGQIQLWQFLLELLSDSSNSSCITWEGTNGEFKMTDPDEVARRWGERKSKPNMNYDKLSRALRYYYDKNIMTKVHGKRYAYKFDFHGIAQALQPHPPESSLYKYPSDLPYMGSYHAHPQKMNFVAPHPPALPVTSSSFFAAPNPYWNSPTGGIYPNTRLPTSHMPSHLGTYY
How it was run: as §1

ELF1 = ELF1 (Homo sapiens, UniProt P32519 1-619); details: protein: recombinant; tags: N-terminal GST; dsDNA, one strand shown
ELF1, sequence (P32519 whole entry): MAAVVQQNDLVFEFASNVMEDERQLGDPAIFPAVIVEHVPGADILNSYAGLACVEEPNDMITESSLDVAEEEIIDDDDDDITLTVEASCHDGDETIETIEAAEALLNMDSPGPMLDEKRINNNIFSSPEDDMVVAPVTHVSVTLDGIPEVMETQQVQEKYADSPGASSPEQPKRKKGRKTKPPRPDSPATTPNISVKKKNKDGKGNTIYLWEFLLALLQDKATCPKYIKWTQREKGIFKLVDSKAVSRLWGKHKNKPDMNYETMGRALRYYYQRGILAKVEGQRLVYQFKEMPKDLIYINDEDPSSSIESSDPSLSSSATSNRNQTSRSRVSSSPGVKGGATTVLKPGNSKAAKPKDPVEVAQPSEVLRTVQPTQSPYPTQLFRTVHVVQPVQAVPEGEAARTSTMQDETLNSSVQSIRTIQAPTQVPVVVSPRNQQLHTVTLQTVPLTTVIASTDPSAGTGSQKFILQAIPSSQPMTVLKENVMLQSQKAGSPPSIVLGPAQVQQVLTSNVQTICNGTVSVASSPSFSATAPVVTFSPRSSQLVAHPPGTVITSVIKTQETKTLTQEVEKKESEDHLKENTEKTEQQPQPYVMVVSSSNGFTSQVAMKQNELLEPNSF
How it was run: as §1

EHF = target: T5, EHF (Homo sapiens, UniProt Q9NZC4 1-300); details: protein: recombinant; tags: N-terminal GST; dsDNA, one strand shown
T5 sequence: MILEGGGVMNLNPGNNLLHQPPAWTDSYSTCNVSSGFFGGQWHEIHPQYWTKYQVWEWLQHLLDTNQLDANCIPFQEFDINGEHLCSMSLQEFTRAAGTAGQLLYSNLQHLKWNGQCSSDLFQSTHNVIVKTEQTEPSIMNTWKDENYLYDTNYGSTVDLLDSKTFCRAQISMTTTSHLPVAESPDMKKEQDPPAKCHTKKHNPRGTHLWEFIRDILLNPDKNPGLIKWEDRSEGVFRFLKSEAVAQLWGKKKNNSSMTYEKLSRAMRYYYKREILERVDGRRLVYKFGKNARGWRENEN
How it was run: as §1

SPI1 = SPI1 (Homo sapiens, UniProt P17947 1-270); details: protein: recombinant; tags: N-terminal GST; dsDNA, one strand shown
How it was run: as §1

SPIB = SPIB (Homo sapiens, UniProt Q01892 1-262); details: protein: recombinant; tags: N-terminal GST; dsDNA, one strand shown
SPIB, sequence (Q01892 whole entry): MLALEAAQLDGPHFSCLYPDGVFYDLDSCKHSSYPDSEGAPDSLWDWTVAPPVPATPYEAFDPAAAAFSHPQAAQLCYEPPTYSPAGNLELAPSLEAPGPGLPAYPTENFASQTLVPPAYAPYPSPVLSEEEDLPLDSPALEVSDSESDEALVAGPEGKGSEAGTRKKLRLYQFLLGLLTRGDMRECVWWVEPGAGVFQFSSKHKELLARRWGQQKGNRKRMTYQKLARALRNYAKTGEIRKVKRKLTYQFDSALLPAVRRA
How it was run: as §1

ELK3 = target: T6, ELK3 (Homo sapiens, UniProt P41970 1-407); details: protein: recombinant; tags: N-terminal GST; dsDNA, one strand shown
T6 sequence: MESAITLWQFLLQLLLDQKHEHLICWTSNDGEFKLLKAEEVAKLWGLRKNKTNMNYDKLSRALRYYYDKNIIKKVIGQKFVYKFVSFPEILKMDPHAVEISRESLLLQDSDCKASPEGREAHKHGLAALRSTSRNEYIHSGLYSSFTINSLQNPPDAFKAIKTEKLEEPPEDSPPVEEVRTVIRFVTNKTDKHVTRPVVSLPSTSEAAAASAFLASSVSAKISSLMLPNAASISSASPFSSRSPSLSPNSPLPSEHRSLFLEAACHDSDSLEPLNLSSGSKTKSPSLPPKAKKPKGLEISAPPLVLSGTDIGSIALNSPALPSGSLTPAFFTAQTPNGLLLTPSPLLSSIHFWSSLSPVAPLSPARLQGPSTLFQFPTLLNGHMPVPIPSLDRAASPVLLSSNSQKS
How it was run: as §1

FEV = target: T7, FEV (Homo sapiens, UniProt Q99581 1-238); details: protein: recombinant; tags: N-terminal GST; dsDNA, one strand shown
T7 sequence: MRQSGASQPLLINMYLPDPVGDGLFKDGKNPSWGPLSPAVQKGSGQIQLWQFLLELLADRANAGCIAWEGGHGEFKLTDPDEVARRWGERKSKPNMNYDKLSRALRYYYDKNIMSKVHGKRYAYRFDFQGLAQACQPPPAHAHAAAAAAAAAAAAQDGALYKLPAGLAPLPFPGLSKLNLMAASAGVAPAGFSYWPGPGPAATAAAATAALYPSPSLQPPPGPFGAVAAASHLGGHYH
How it was run: as §1

ETV5 = ETV5 (Homo sapiens, UniProt P41161 1-510); details: protein: recombinant; tags: N-terminal GST; dsDNA, one strand shown
ETV5, sequence (P41161 whole entry): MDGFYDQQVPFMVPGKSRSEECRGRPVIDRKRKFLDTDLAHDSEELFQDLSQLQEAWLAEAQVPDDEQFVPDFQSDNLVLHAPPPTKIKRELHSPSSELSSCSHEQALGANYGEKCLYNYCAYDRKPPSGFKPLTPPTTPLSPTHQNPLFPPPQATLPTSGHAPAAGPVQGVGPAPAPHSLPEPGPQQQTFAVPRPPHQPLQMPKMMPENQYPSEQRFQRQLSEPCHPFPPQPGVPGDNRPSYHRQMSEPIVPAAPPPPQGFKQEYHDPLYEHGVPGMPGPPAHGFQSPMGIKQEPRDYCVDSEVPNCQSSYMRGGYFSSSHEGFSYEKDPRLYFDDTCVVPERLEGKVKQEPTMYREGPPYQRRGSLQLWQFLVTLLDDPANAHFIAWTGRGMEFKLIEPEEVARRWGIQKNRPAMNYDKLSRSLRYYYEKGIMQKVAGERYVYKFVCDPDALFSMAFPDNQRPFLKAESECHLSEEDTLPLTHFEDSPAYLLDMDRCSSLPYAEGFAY
How it was run: as §1

HSF1 = HSF1 (Homo sapiens, UniProt Q00613 1-529); details: protein: recombinant; tags: N-terminal GST; chain copies: 3; dsDNA, one strand shown
HSF1, sequence (Q00613 whole entry): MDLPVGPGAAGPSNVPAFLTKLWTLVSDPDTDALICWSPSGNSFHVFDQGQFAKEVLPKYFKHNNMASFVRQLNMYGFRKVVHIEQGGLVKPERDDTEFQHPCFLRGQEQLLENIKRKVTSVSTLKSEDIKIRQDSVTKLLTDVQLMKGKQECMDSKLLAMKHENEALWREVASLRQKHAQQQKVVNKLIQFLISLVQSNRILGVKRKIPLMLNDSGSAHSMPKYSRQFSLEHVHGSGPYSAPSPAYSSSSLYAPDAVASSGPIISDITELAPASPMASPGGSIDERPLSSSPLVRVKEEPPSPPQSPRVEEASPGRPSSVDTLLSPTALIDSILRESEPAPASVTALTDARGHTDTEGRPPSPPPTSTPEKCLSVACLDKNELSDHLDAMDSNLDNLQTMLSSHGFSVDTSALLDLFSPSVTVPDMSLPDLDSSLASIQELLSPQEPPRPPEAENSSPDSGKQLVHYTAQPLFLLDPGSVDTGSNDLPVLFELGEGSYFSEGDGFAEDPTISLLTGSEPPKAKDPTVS
How it was run: as §1

SPIC = target: T8, SPIC (Homo sapiens, UniProt Q8N5J4 1-248); details: protein: recombinant; tags: N-terminal GST; dsDNA, one strand shown
T8 sequence: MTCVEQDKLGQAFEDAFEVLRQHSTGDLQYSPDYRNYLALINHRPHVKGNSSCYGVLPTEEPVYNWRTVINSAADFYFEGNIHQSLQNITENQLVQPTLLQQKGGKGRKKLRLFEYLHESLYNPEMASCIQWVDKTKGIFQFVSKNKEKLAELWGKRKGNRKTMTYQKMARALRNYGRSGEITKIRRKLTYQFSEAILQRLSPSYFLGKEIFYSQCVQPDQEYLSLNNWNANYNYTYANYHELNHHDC
How it was run: as §1

ELF4 = ELF4 (Homo sapiens, UniProt Q99607 1-663); details: protein: recombinant; tags: N-terminal GST; dsDNA, one strand shown
ELF4, sequence (Q99607 whole entry): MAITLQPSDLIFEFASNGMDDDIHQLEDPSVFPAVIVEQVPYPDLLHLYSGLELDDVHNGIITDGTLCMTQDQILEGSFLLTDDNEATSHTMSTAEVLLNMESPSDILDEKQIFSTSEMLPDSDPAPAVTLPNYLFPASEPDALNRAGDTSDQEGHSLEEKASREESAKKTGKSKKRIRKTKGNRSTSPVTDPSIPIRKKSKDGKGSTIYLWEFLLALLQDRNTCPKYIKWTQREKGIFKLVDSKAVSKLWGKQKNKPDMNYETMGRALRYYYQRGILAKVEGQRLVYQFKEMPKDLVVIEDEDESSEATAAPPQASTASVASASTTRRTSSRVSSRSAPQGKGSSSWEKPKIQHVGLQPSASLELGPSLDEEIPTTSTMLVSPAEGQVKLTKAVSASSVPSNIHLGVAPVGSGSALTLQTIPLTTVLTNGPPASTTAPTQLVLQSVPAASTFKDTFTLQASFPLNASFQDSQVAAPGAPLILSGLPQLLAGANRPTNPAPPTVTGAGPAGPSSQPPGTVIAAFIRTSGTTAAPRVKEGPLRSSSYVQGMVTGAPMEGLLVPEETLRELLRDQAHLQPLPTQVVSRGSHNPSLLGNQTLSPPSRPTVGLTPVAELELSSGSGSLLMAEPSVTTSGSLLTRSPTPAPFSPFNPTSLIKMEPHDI
How it was run: as §1

ELK4 = target: T9, ELK4 (Homo sapiens, UniProt P28324-2 1-405); details: protein: recombinant; tags: N-terminal GST; dsDNA, one strand shown
T9 sequence: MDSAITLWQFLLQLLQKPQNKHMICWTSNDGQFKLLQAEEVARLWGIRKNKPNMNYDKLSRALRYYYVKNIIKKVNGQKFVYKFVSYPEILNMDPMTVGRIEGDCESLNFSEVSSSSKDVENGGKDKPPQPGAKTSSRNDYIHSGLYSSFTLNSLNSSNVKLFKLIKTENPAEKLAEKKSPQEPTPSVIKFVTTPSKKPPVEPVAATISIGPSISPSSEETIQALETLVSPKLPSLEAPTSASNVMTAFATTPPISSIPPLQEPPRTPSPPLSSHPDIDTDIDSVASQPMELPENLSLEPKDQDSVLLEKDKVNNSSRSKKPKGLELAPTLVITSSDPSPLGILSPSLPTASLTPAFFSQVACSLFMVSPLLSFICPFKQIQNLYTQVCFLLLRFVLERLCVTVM
How it was run: as §1

ETV2 = target: T10, ETV2 (Homo sapiens, UniProt O00321 1-342); details: protein: recombinant; tags: N-terminal GST; dsDNA, one strand shown
T10 sequence: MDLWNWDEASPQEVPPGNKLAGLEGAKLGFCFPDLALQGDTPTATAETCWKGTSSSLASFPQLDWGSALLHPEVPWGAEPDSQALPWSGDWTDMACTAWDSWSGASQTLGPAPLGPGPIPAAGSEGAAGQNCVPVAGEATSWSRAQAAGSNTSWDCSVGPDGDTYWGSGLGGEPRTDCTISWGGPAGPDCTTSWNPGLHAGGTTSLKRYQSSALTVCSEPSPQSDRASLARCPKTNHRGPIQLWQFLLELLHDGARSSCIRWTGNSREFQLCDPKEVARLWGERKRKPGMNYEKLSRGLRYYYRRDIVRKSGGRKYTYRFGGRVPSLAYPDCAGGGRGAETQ
How it was run: as §1

ELF3 = target: T11, ELF3 (Homo sapiens, UniProt P78545 1-371); details: protein: recombinant; tags: N-terminal GST; dsDNA, one strand shown
T11 sequence: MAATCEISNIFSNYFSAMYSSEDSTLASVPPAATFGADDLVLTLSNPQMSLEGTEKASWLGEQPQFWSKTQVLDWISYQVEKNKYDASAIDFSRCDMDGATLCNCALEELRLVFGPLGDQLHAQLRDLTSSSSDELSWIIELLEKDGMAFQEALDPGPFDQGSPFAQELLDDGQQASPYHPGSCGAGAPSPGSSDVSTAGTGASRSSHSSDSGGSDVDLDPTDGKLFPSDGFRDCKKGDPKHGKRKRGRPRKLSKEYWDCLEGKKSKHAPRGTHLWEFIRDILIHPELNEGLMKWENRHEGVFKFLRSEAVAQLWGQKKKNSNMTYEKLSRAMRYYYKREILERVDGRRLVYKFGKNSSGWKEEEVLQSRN
How it was run: as §1

CRX = CRX (Homo sapiens, UniProt O43186 1-299); details: protein: recombinant; tags: N-terminal GST; dsDNA, one strand shown
CRX, sequence (O43186 whole entry): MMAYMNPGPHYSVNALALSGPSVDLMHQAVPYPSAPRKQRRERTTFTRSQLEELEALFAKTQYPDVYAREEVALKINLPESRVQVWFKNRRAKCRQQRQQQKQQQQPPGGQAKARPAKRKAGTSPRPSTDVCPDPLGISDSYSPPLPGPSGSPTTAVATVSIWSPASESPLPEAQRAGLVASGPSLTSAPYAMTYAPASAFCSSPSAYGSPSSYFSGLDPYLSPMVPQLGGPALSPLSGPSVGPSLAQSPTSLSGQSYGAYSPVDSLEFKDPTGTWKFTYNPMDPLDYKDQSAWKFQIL
How it was run: as §1

ETV1 = ETV1 (Homo sapiens, UniProt P50549 1-477); details: protein: recombinant; tags: N-terminal GST; dsDNA, one strand shown
ETV1, sequence (P50549 whole entry): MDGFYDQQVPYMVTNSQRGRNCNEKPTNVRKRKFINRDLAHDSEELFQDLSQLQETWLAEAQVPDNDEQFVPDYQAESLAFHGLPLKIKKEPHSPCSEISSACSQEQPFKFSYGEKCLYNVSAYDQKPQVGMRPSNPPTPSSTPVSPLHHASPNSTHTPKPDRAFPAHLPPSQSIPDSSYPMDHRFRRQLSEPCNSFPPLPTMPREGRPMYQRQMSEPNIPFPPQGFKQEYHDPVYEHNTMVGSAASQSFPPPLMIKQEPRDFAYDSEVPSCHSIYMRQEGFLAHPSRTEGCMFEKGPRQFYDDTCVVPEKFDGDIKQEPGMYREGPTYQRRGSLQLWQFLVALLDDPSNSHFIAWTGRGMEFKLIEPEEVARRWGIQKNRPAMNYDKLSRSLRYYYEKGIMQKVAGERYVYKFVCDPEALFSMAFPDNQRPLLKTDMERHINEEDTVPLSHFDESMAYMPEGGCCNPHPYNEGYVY
How it was run: as §1

TCTAAA
binding signal (FLI1): 1.24 fold enrichment (6-mer frequency, TF over GST control) | binding signal (ELK1): 1.22 fold enrichment (6-mer frequency, TF over GST control) | binding signal (GABPA): 1.26 fold enrichment (6-mer frequency, TF over GST control) | binding signal (ERG): 1.24 fold enrichment (6-mer frequency, TF over GST control) | binding signal (ELF1): 1.21 fold enrichment (6-mer frequency, TF over GST control) | binding signal (EHF): 1.2 fold enrichment (6-mer frequency, TF over GST control) | binding signal (SPI1): 1.18 fold enrichment (6-mer frequency, TF over GST control) | binding signal (SPIB): 1.16 fold enrichment (6-mer frequency, TF over GST control) | binding signal (ELK3): 1.2 fold enrichment (6-mer frequency, TF over GST control) | binding signal (FEV): 1.15 fold enrichment (6-mer frequency, TF over GST control) | binding signal (ETV5): 1.15 fold enrichment (6-mer frequency, TF over GST control) | binding signal (HSF1): 1.46 fold enrichment (6-mer frequency, TF over GST control) | binding signal (SPIC): 1.46 fold enrichment (6-mer frequency, TF over GST control) | binding signal (ELF4): 1.27 fold enrichment (6-mer frequency, TF over GST control) | binding signal (ELK4): 1.3 fold enrichment (6-mer frequency, TF over GST control) | binding signal (ETV2): 1.27 fold enrichment (6-mer frequency, TF over GST control) | binding signal (ELF3): 1.14 fold enrichment (6-mer frequency, TF over GST control) | binding signal (CRX): 1.6 fold enrichment (6-mer frequency, TF over GST control) | binding signal (ETV1): 1.16 fold enrichment (6-mer frequency, TF over GST control)
